This is one part of the list. How many sequences the whole screen found active is unknown.
Target: furin, P09958
Test: furin cleavage Z-score vs untreated control; higher = more cleavage, active = 3.5 or more, inactive = 1 or less, 8 variable residues between constant flanks
How it was run: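 Reactions of 0.01 ml ran for 7.5, 15 or 30 min in 50 mM HEPES pH 7.5 with CaCl2 and NaCl, at 1:10 enzyme:substrate. In them, purified furin acted on bead-held 8-mer peptides fused to a cDNA oligonucleotide. The cleavage Z-score was obtained by lowess-adjusting log sequencing counts of released DNA against furin-free reactions and scaling by median absolute deviation.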

furin, P09958, sequence (P09958 whole entry): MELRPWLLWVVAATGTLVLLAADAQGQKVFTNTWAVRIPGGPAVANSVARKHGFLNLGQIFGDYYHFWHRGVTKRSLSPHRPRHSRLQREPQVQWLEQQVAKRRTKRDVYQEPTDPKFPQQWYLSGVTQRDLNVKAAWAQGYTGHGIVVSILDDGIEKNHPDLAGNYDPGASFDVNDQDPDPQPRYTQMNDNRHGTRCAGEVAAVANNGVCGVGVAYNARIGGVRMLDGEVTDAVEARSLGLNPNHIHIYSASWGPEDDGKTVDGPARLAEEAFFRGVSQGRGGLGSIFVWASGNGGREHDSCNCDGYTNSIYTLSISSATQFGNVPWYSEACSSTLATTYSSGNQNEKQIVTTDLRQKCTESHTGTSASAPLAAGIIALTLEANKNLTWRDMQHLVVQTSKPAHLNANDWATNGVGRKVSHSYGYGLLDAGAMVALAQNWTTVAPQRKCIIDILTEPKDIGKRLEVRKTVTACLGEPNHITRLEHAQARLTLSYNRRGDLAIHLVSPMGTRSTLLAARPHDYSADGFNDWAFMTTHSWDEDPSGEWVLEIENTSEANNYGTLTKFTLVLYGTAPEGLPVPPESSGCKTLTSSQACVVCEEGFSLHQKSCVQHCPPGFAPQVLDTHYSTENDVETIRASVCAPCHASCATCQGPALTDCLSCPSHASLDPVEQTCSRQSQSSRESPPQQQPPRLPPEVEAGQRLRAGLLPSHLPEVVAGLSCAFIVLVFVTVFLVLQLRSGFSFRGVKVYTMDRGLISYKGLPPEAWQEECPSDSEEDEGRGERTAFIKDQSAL

Sequence	furin cleavage Z-score (7.5 min)	furin cleavage Z-score (15 min)	furin cleavage Z-score (30 min)
CALRHHNLVYAGNASASA [HC1386]	1.49	0.243 (inactive)	1.05
CACINGVCWTAGNASASA [HC697]	-0.68 (inactive)	-1.02 (inactive)	-2.54 (inactive)
CALNCNDSLNAGNASASA [HC374]	-1.18 (inactive)	-0.292 (inactive)	-1.02 (inactive)
CADAESYSSMAGNASASA [HC1351]	1.28	0.832 (inactive)	-0.308 (inactive)
CATPGDPKRTAGNASASA [FS-510]	-0.0828 (inactive)	0.23 (inactive)	-0.487 (inactive)
CAVLRRDVITAGNASASA [FS-2855]	0.181 (inactive)	-1.21 (inactive)	0.595 (inactive)
CAVLHRNKRTAGNASASA [FS-1661]	9.47 (active)	9.94 (active)	9.22 (active)
CAVLGRKKRTAGNASASA [FS-1102]	8.65 (active)	9.15 (active)	8.6 (active)
CASPGRHKRTAGNASASA [FS-380]	8.84 (active)	8.17 (active)	6.66 (active)
CASPGRSARPAGNASASA [FS-93]	-1.18 (inactive)	-1.19 (inactive)	-1.31 (inactive)
CAVLEVVTSTAGNASASA [HC2270]	0.137 (inactive)	-0.489 (inactive)	-0.471 (inactive)
CAISLRFKRTAGNASASA [FS-172]	7.22 (active)	6.1 (active)	6.83 (active)
CAYNPPLVETAGNASASA [HC1307]	-1.06 (inactive)	-1.13 (inactive)	-1.23 (inactive)
CADVEVVTSTAGNASASA [HC2290]	1.98	0.479 (inactive)	0.627 (inactive)
CAYSGGDIYHAGNASASA [HC1648]	-0.433 (inactive)	-0.656 (inactive)	-0.39 (inactive)
CAMHTRCHCGAGNASASA [HC1173]	-0.571 (inactive)	-2.41 (inactive)	-1.42 (inactive)
CATRTIASPKAGNASASA [HC704]	1.03	0.625 (inactive)	-0.793 (inactive)
CAWRVDGIMHAGNASASA [HC1170]	1.37	0.67 (inactive)	0.743 (inactive)
CAQLLRKKRPAGNASASA [FS-479]	2.18	1.54	4.39 (active)
CAELLRKKRTAGNASASA [FS-991]	5.51 (active)	6.85 (active)	6.38 (active)
CAIRSGKKRTAGNASASA [FS-669]	-1.71 (inactive)	-0.504 (inactive)	-0.845 (inactive)

Sequence	furin cleavage Z-score (7.5 min)	furin cleavage Z-score (15 min)	furin cleavage Z-score (30 min)
CAELGDDGRTAGNASASA [FS-1627]	-0.885 (inactive)	-0.821 (inactive)	-0.581 (inactive)
CAILSRAKRPAGNASASA [FS-252]	0.222 (inactive)	-1.38 (inactive)	0.306 (inactive)
CAPPPKSPPVAGNASASA [HC1319]	-0.03 (inactive)	-0.325 (inactive)	0.671 (inactive)
CAPPPRKKRTAGNASASA [HC1323]	12.7 (active)	14.5 (active)	10.1 (active)
CAAAQTFLATAGNASASA [HC693]	-1.34 (inactive)	-1.47 (inactive)	-1.85 (inactive)
CACTPCSAHLAGNASASA [HC2480]	2.02	1.15	0.414 (inactive)
CAHYPCTINYAGNASASA [HC469]	-0.918 (inactive)	-0.579 (inactive)	0.122 (inactive)
CAMEECSGHLAGNASASA [HC1736]	-0.517 (inactive)	-0.79 (inactive)	1.12
CAVWCCSMSYAGNASASA [HC2008]	1.84	-0.334 (inactive)	1.13
CAIGGRFDRQAGNASASA [FS-1012]	-1.34 (inactive)	2.43	1.03
CANMWRCPRQAGNASASA [FS-181]	1.61	-1.4 (inactive)	-1.2 (inactive)
CACLRRRRRQAGNASASA [FS-1623]	8.28 (active)	7.74 (active)	5.47 (active)
CAGREERRRQAGNASASA [FS-787]	-0.438 (inactive)	-0.529 (inactive)	0.464 (inactive)
CARLRKCVEQAGNASASA [FS-1860]	-0.549 (inactive)	0.53 (inactive)	1.14
CASPQRRRRQAGNASASA [FS-1415]	7.36 (active)	8.25 (active)	6.4 (active)
CAIFRRRPRQAGNASASA [FS-801]	5.14 (active)	4.22 (active)	2.76
CAEQRRRRRQAGNASASA [FS-234]	8.68 (active)	6.63 (active)	6.29 (active)
CASTPCSAELAGNASASA [HC2552]	-0.156 (inactive)	0.767 (inactive)	0.789 (inactive)
CAGLEVVTSTAGNASASA [HC2276]	1.36	-0.694 (inactive)	-0.958 (inactive)
CASILGIGTVAGNASASA [HC823]	-0.809 (inactive)	0.141 (inactive)	-0.562 (inactive)
CAAYAQQTRGAGNASASA [HC676]	0.0125 (inactive)	0.047 (inactive)	1.9
